In the library only some 7.3% were active in any assay of this set; here they are far more common.
RORg inh: blocks mouse ROR gamma transcriptional activity; P51450; Drosophila S2 Gal4-RORgamma UAS-luciferase reporter, 20 h; Potency, µM (highest dose often 53.6 µM), inactives show at the highest dose activity change, negative = inhibition, usual class: inhibitors; 310,000 compounds, 5.4% hits; AID 2551; also: nearly all actives have a fitted effect of over 60% in size
Target sequence (P51450 whole entry, looked up, the tested form may be a part): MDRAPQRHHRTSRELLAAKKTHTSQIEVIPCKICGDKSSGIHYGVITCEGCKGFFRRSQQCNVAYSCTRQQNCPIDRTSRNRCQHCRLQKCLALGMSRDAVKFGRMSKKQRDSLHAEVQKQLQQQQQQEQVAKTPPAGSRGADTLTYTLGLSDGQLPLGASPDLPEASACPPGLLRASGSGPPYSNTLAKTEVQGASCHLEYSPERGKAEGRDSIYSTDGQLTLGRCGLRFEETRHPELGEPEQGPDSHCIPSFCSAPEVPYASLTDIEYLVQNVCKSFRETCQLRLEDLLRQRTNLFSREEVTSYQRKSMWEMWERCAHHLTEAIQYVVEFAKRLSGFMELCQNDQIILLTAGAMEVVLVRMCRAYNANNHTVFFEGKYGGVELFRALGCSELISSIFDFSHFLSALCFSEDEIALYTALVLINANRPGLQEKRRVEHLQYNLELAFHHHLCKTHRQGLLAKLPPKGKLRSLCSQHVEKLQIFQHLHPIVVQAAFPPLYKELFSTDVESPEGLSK
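Read-out: Photinus luciferase luminescence; inhibitors lower reporter signal. Insect Schneider cells with Gal4-ROR gamma fusion under metallothionein promoter, UAS reporter; 700 uM final copper sulfate induction, 20 hr, ambient temperature.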
Tau FP inhib: tau fibrillization inhibition (FP); Potency, µM (series often up to 57.7 µM), for inactives: at the top dose activity, negative = inhibition, most hits filed as inhibitors; 280,000 compounds, 0.39% hits; K18 P301L tau heparin fibrillization, Alexa594 FP, 6 h; AID 1468; also: nearly all actives have a fitted effect of over 55% in size
Target sequence (P10636 561-689 P618L limits assumed): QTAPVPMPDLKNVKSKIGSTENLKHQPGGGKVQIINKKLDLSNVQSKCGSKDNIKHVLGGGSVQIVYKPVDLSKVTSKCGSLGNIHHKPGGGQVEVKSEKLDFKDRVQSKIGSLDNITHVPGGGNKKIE
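Human K18 P301L fragment (15 uM unlabeled plus 0.24 uM Alexa 594-labeled) in 100 mM sodium acetate pH 7 with compound, aggregation induced by 20 uM heparin for 6 hr at 37 C. ThT (30 uM) added for 1 hr, then Alexa 594 FP read.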
Tau ThT inhib: blocks human tau fibril formation measured by thioflavin T | P10636 | recombinant tau K18 P301L, heparin-induced fibrillization, ThT fluorescence | Potency, µM (highest dose often 57.4 µM), for inactives: at the highest dose activity, negative = inhibition, most hits filed as inhibitors | 270,000 compounds, 2.1% hits | AID 1460; also: nearly all actives have a fitted effect of over 55% in size
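Recombinant human tau K18 fragment […] carrying P301L, 15 uM unlabeled plus 0.24 uM Alexa 594-labeled, was fibrillized with 20 uM heparin in 100 mM sodium acetate pH 7 for 6 hr at 37 C; 30 uM ThT fluorescence read after 1 hr.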
Gal4-VP16 FLuc: counter-screen for ROR gamma inhibitors: Gal4-VP16 reporter. Drosophila S2 Gal4-VP16 UAS-luciferase, luminescence, 20 h. Potency, µM (highest dose often 53.6 µM), for inactives: top-dose activity, negative = inhibition, most hits filed as inhibitors. AID 2546. 310,000 compounds, 3.5% hits;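 also: Gal4-VP16 expression switched on by copper sulfate through the metallothionein promoter; nearly all actives have a fitted effect of over 50% in size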
Tau fluor cs: counter-screen for tau fibril formation inhibitors; tau K18 P301L (four-repeat tau fragment) Alexa594 fluorescence, heparin fibrillization; AID 1463; Potency, µM (series often up to 57.7 µM), for the others: top-dose activity change, negative = decrease; 280,000 compounds, 0.93% hits; also: nearly all actives have a fitted effect of over 55% in size
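Human K18 P301L tau (15 uM unlabeled plus 0.24 uM Alexa 594-labeled, final) in 100 mM sodium acetate pH 7 was mixed with compound and 20 uM heparin and incubated 6 hr at 37 C.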
* marks the source's active call; other numbers are inactive results; ? = inconclusive; . = no result shown; ! = a repeat was not active; [ ] = remark or other dose. Calls follow the shape of the dose curve; as a rule, active = well fitted curve in the direction sought with a large enough effect; inconclusive = small, poorly fitted or top-dose-only effect, or another doubt; inactive = no such curve, though single readings can be large; an effect the other way counts as inactive or inconclusive. % is scaled to controls: 0 for no effect and ±100 for the full control effect; potency is read from the fitted curve at half-maximal effect.

SMILES	RORg inh	Tau FP inhib	Tau ThT inhib	Gal4-VP16 FLuc	Tau fluor cs
CCc1nn2c(=O)cc(COC(=O)c3cccs3)nc2s1	.	2.2%	-10.2%	.	5.6%
CN1CCC2(CC1)N=C(c1ccc(F)cc1)C(=S)N2C(=O)c1ccc(C(C)(C)C)cc1	12.6µM*	-2.8%	?	?	-7.9%
Cc1ccc(-c2nnc(SCC(=O)N/N=C/c3ccc(C)s3)n2-c2ccc(C)cc2)cc1	17.8µM*	-4.6%	-10.2%	?	-24.0%
CC(Oc1cccc2cccnc12)C(=O)N/N=C/c1ccccc1 (configuration not stated)	17.7%	2.0%	-6.1%	-0.7%	-0.6%
Cc1ccccc1CNC(=O)CCC(=O)N1CC2CCCN2c2ccccc21 (configuration not stated)	.	2.8%	-5.4%	.	-15.1%
Cc1csc(NC(=O)CCCSc2nc3ccccc3s2)n1	31.6µM*	-6.4%	?	2µM*	?
CCc1ccccc1N1CSC2=C(C#N)C(c3ccccc3F)CC(=O)N2C1 (configuration not stated)	?	?	28.2µM*	?	-18.5%
Cc1nn(C)c2c1c(C(F)(F)F)cc(=O)n2C(C)C(=O)NCc1ccccc1 (configuration not stated)	.	5.8%	3.8%	.	-1.9%
CSc1nc(=NC(C)=O)ss1	3.16µM*	?	25.1µM*	-19.2%	-22.1%
O=CN/N=C/c1c(O)ccc2ccccc12	0.794µM*	-8.4%	-2.5%	2.82µM*	-8.7%
Cn1c(=O)c2c(nc(N/N=C/c3ccncc3)n2Cc2ccccc2)n(C)c1=O	2.1%	0.5%	1.3%	-16.4%	-1.8%
COc1ccc(C)cc1Nc1n[n+](-c2ccccc2)c(-c2ccc(N(C)C)cc2)s1	11.2µM*	.	.	5.62µM*	.
O=C(Cn1cnc2ccccc2c1=O)c1cccs1	3.2%	-13.8%	-8.6%	-5.2%	-12.5%
COc1ccc2[nH]cc(CCNC(=S)NCCc3ccccc3)c2c1	11.2µM*	6.6%	?	-23.0%	?
CCCCn1c(Nc2ccc(OC)cc2)nc2ccccc21	10µM*	.	.	?	.
O=C(COc1ccc(C(=O)c2ccccc2)cc1)NC1CCCCCC1	?	1.0%	-10.8%	?	-4.9%
N#CC1=C(N)SC(N)=C(C#N)C1c1cccc(Oc2ccccc2)c1	?	-15.4%	?	?	?
COc1ccc(Nc2nc(N)nc(CN3CCOCC3)n2)cc1	25.0%	-3.7%	-12.9%	-3.4%	-8.3%
Cc1c(C(=O)Nc2ccccc2F)sc2ncnc(N(C)C3CCCCC3)c12	.	0.9%	-14.0%	.	-22.4%
O=C(NC(=S)N1CCN(C/C=C/c2ccccc2)CC1)c1ccc(Cl)nc1	0.112µM*	-4.9%	-9.5%	0.316µM*	-6.7%
Cc1ccc(S(=O)(=O)NCC2CCC(C(=O)NCCc3ccc(Cl)cc3)CC2)cc1 (configuration not stated)	.	-15.6%	-10.0%	.	-2.0%
Cn1c(SCC(=O)NC2CC2)nnc1-c1cccs1	?	.	.	17.8µM*	.
Clc1ccc(-c2csc3ncnc(Cl)c23)cc1	11.2µM*	?	?	-28.9%	-12.3%
COc1ccc(/C=C/C(=O)c2cccs2)c(OC)c1	12.6µM*	6.0%	?	35.5µM*	-10.9%
COCC(=O)N1CCc2nc(COc3ccccc3)c3c(c2C1)CO[C@@H](C)C3	.	-2.3%[11.6 µM]	-12.1%[11.5 µM]	.	-16.4%[11.6 µM]
SMILES	RORg inh	Tau FP inhib	Tau ThT inhib	Gal4-VP16 FLuc	Tau fluor cs
O=C(/C=C/c1ccco1)Oc1cc(Br)cc(/C=N/NC(=O)c2ccccc2O)c1	3.16µM*	-1.0%	?	2.82µM*	?
Cc1ccc(NC(=O)Cn2c(O)c(N=NC(=O)c3cc4ccccc4cc3O)c3ccccc32)cc1	?	15.1%	?	?	-21.9%
CC1=CC(=O)C2=C(C)CC[C@H]3[C@H](C)C(=O)O[C@@H]3C12 (some centres not stated)	9.8%	.	.	-6.4%	.
CC(C)c1ccc(O)c(NC(=S)NC(=O)c2ccc3c(c2)OCO3)c1	0.562µM*	.	.	1.41µM*	.
COc1cccc2c1C(=O)c1ccc3ccccc3c1C2=O	?	?	?	10.8%	?
COC(=O)CC(NC(=O)Nc1ccccc1F)c1ccc2c(c1)OCO2 (configuration not stated)	6.5%	.	.	-3.4%	.
COc1cc(NC(=O)C(c2ccccc2)c2ccccc2)c(C(=O)O)cc1OC	27.9%	.	.	2.4%	.
CCOc1ccc(NC(=S)NCCCN2CCN(c3ccc(OC)cc3)CC2)cc1	5.01µM*	1.3%	?	?	-26.9%
CON(c1nc(Cl)nc(N(C)C)n1)S(=O)(=O)c1ccc(C)cc1	-0.8%	.	.	-9.1%	.
COc1ccc(-c2nc3cc(NC(=S)NC(=O)Cc4ccccc4)ccc3o2)cc1	4.47µM*	?	-2.1%	2.51µM*	-24.6%
O=[N+]([O-])c1ccc(C2=NN(c3ccccc3)C(c3ccco3)C2)cc1 (configuration not stated)	20.5%	10.6%	5.01µM*	24.6%	-24.2%
COc1ccc(OCC(=O)Nc2cccc3ncccc23)cc1	-1.5%	-3.1%	1.0%	-5.1%	4.7%
CC1CC(C)(C)NC(=S)N1CCC(=O)NCCc1ccc(Cl)cc1 (configuration not stated)	1.58µM*	-7.3%	-3.7%	7.94µM*	-6.8%
CCOc1cc(/C=N/NC(=O)CNc2cccc(C)c2)ccc1OC(=O)c1ccccc1	12.7%	10.3%	?	-3.7%	14.1µM*[quencher]
COc1ccc(N2C(=O)C(Cl)=C(N3CCOCC3)C2=O)cc1	-12.9%	.	.	-22.5%	.
CCOC(=O)c1cc(NC(=O)c2ccc(OC)cc2)c(=O)n2c1oc1ccc(Cl)cc12	.	-12.3%	?	.	-15.3%
COC(=O)c1cccc(NC(=S)Nc2ccccc2Cl)c1	-13.7%	-11.6%	.	-2.5%	-7.3%
C/C(=N/Nc1ncc(C(F)(F)F)cc1Cl)c1ccncc1	?	-4.2%	-17.3%	?	-11.6%
O=C(NC(=S)NCc1ccc(F)cc1)c1ccccc1	5.01µM*	-4.0%	-6.3%	?	-15.3%
O=C(Nc1nccs1)c1ccc(COc2ccc(Cl)cc2)o1	12.6µM*	-15.5%	-6.1%	-28.8%	-14.5%
Nc1ccc(Br)c2c1C(=O)c1ccccc1C2=O	?	3.0%	5.01µM*	-3.0%	?
Clc1ccccc1/C=C/c1nc(-c2cccnc2)no1	2µM*	-1.4%	.	0.5%	-3.1%
COc1cccc(CNC(=O)C2CCCN(c3nn4cc(-c5ccc(C)cc5)nc4s3)C2)c1 (configuration not stated)	.	10.1%	?	.	-12.6%
CCOC(=O)c1nnn(-c2ccc([N+](=O)[O-])cc2[N+](=O)[O-])c1C	7.08µM*	1.6%	-15.3%	?	-23.1%
COc1ccccc1Nc1nc(N)nc(CN2CCC(C)CC2)n1	?	-7.5%	-5.3%	-6.4%[10 µM]	-8.6%
SMILES	RORg inh	Tau FP inhib	Tau ThT inhib	Gal4-VP16 FLuc	Tau fluor cs
O=[N+]([O-])c1ccc(O)c(/C=N/Nc2ccccn2)c1	10µM*	10.2%	?	11.2µM*	-24.2%
CCOc1cc(C(=O)N2CCn3c4c(c5cc(C)ccc53)CCCC42)cc(OCC)c1OCC (configuration not stated)	.	-0.8%	-13.3%	.	-15.2%
Cc1ccc(NS(=O)(=O)c2c(C(=O)N3CCCCCC3)c(C)n(C)c2C)c(C)c1	3.1%	.	.	-3.2%	.
CCN(CC)S(=O)(=O)c1ccc2c(c1)c(=O)c(C(=O)N1CCN(c3cccc(C)c3)C(C)C1)cn2C (configuration not stated)	.	-1.4%	-13.2%	.	-17.5%
Cc1ccc(CNC(=O)c2ccc3c(c2)CCN3S(=O)(=O)c2ccc(Br)cc2)cc1	.	-4.9%	-5.4%	.	?
Cc1cc(SC(C)C(=O)NCC(=O)Nc2ccc(F)c(F)c2F)nc2ccccc12 (configuration not stated)	10µM*	-4.8%	-2.4%	?	-5.7%

High-throughput results (PubChem)
